This is a sample that favours compounds with a hit; in the whole collection about 0.34% have one here.
BCR signal inh: blocks chronic active B-cell receptor signaling; Potency, µM (doses to about 46.1 µM), without a hit: top-dose activity change, negative = inhibition, usual class: inhibitors; ABC-DLBCL IkBa-CBG/CBR reporter, luminescence ratio, 4 h; 340,000 compounds, 0.05% hits; AID 493014; active = well fitted inhibition curve with a large enough effect in the signal ratio, with a control signal flat, not every such curve was filed as active; inconclusive = small, poorly fitted or top-dose-only effect, or effect the other way, or a change in a side signal; the % refers to the signal ratio;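 also: potency is read from the fitted curve at half-maximal effect; plate controls were basal doxycycline-induced cells for no effect and cells given 10 µM MG132 for full effect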
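TMD8 ABC-DLBCL cells carrying doxycycline-inducible green luciferase fused to IkappaBalpha plus unfused red luciferase were exposed to compounds (up to 46 uM) for 4 hrs at 37C. Activity came from the overlap-corrected green/red luminescence ratio.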
Tb PFK inh-1: T. brucei PFK enzyme inhibition; O15648; T. brucei PFK, ADP-Glo luminescence; Potency, µM (doses to about 57.5 µM), without a hit: top-dose activity, negative = inhibition, most hits filed as inhibitors; 330,000 compounds, 0.17% hits;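 also: potency is read from the fitted curve at half-maximal effect; 0% = uninhibited 1x PFK enzyme wells and -100% = no-enzyme wells; nearly all actives have a fitted effect of over 60% in size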
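ADP-Glo luminescence quantified ADP after 45 min at room temperature, with 1.25 nM T. brucei PFK, 0.1 mM ATP and 0.5 mM fructose-6-phosphate in pH 8.0 TEA buffer. qHTS titrations up to 57 µM; curves classified by quality.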
Pin1 inh: inhibitors of human Pin1; Pin1 FP peptide displacement, HiFluor488, 10 min; 390,000 compounds, 0.009% hits; Potency, µM (doses to about 115 µM), for inactives: at the top dose activity, negative = inhibition, hits mostly inhibitors; AID 504891; Q13526; active = well fitted inhibition curve with a large enough effect in the polarisation, with a control signal flat, not every such curve was filed as active; inconclusive = small, poorly fitted or top-dose-only effect, or effect the other way, or a change in a side signal; inactive = no such curve, though single readings can be large or run the other way; the % refers to the polarisation; also: potency is read from the fitted curve at half-maximal effect; % is scaled to controls: 0 for no effect and ±100 for the full control effect
Target sequence (Q13526 whole entry, looked up): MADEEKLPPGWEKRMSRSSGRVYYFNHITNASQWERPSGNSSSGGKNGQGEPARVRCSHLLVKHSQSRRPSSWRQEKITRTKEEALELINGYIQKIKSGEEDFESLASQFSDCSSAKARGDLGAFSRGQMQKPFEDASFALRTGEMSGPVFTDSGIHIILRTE
PGK inhibitor: inhibitors of T. brucei phosphoglycerate kinase. AID 602233. 380,000 compounds, 0.043% hits. P07378. Potency, µM (highest dose often 57.5 µM), inactives show at the top dose activity change, negative = inhibition, usual class: inhibitors. PGK/GAPDH coupled, Kinase-Glo luminescence, 60 min; also: potency is read from the fitted curve at half-maximal effect; % is scaled to controls: 0 for no effect and ±100 for the full control effect; nearly all actives have a fitted effect of over 60% in size
Target sequence (P07378 whole entry, looked up): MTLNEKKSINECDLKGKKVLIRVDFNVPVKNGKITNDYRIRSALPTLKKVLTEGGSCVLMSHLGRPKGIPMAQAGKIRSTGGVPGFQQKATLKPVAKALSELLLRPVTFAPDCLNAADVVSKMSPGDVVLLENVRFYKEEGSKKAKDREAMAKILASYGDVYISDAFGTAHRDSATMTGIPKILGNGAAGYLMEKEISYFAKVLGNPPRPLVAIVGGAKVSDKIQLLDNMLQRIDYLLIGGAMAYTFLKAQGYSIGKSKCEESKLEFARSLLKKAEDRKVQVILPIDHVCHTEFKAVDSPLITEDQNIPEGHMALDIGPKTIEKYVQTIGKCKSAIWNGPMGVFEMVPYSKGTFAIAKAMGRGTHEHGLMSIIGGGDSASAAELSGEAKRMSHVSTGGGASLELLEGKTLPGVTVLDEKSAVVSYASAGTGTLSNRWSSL
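Recombinant glycosomal PGK reaction used 1,3-bisphosphoglycerate generated in-well by GAPDH (100nM final) in 100mM TEA pH 7.6, 5mM MgCl2, 0.01% Tween-20. After 60 minutes at room temperature, ATP was read by Kinase-Glo Plus luminescence end-point.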
PI4K2A block: PI4K2A (human) kinase inhibition | purified PI4K2A, ADP-Glo luminescence, 1 h; stronger effect = lower value | activity change, negative = inhibition, % at 76.9 µM | 420,000 compounds, 0.13% hits | AID 1346378; in the data active = activity change below about -50%; inconclusive = mostly about -30% to -49%;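 also: -100% = wells without enzyme as full effect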
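In this quantitative HTS, ADP production by PI4K2A was quantified luminescently after 1 h at ambient temperature; 100 microM adenosine served as plate-quality control.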
TbPFK ATP: inhibits T. brucei PFK measured by ATP depletion. shares compounds with Tb PFK inh-1. Tb PFK enzyme, ATP depletion, Kinase-Glo Plus luminescence. Potency, µM (highest dose often 57.5 µM), inactives show at the top dose inhibition. 1,100 compounds, 47% hits. AID 504636; calls by dose curve; also: potency is read from the fitted curve at half-maximal effect; nearly all actives have a fitted effect of over 60% in size
Tb PFK inh-2: validation of T. brucei phosphofructokinase inhibitors | shares compounds with Tb PFK inh-1 | purified T. brucei PFK, ADP-Glo luminescence, 45 min | Potency, µM (top dose mostly 57.5 µM), without a hit: top-dose activity change, negative = inhibition, most hits filed as inhibitors | 1,100 compounds, 41% hits | AID 504637;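 also: potency is read from the fitted curve at half-maximal effect; plate controls were full PFK enzyme control for no effect and no enzyme control for full effect; nearly all actives have a fitted effect of over 60% in size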
* hit, by the source's call; i = inactive; ? = inconclusive; nt = not tested or not shown; [ ] = another dose, or the depositor's remark. Unless noted, calls follow the shape of the dose curve; as a rule, active = well fitted curve in the direction sought with a large enough effect; inconclusive = small, poorly fitted or top-dose-only effect, or another doubt; inactive = no such curve, though single readings can be large; an effect the other way counts as inactive or inconclusive.

SMILES	BCR signal inh	Tb PFK inh-1	Pin1 inh	PGK inhibitor	PI4K2A block	TbPFK ATP	Tb PFK inh-2
NC(N)=NCCC[C@H](NC(=O)CNC(=O)c1ccccc1)C(=O)Nc1cc(C(F)(F)F)ccc1Cl	nt	nt	3%	nt	nt	nt	nt
CC(=O)c1cc(Cc2csc(C(C)=O)c2)cs1	?	27µM*	-3%	0%	1	13µM*	30µM*
Cc1nn(CC(=O)N2CCN(c3cccc(C(F)(F)F)c3)CC2)c(=O)c2cccn12	-1%	?	1%	0%	0	?	-22%
Cc1cc(C)nc(SCc2nnc(SCc3ccc([N+](=O)[O-])cc3)n2Cc2ccco2)n1	-10%	?	-2%	-4%	1	11µM*	15µM*
O=[N+]([O-])c1ccc(CNc2ccc(F)cc2)s1	-4%	17µM*	4%	-3%	-5	7.6µM*	9.5µM*
N#CSCC(=O)O	nt	nt	nt	nt	0	nt	nt
CCNc1nc(NCC)n2c(SCC(=O)Nc3ccc(OC(F)F)cc3)nnc2n1	-7%	7.6µM*	-5%	-24%	-2	5.4µM*	8.5µM*
Cc1cccc(C)c1NS(=O)(=O)c1ccc(NC(=O)c2ccc(Cl)c([N+](=O)[O-])c2)cc1	?	4%	3%	0%	-2	nt	nt
COc1ccc(Cl)cc1C(=O)NNC(=O)COC(=O)CCN=C1NS(=O)(=O)c2ccccc21	-3%	?	6%	-2%	3	-28%	?
COc1cc(-c2ccc3ncnc(NCc4ccc(C)o4)c3c2)cc(OC)c1OC	nt	nt	9%	nt	nt	nt	nt
COc1ccc(OC)c(-c2c3cc(O)c(=O)cc-3oc3cc(O)c(O)cc23)c1	?	9.5µM*	?	?	-51*	?	3.8µM*
Nc1c(C(=O)O)ccc2c1C(=O)c1ccccc1C2=O	?	-3%	-1%	-14%	-17	nt	nt
Cc1cc(O)c(-c2cc(O)c(C)cc2O)cc1O	?	12µM*	-7%	i	-2	3µM*	8.5µM*
O=C(Cc1ccc(Br)cc1)Nc1ccc(S(=O)(=O)Nc2ncccn2)cc1	2%	24µM*	-1%	-3%	2	21µM*	21µM*
O=[N+]([O-])c1ccc(Sc2cccc[n+]2[O-])c2nonc12	?	11µM*	?	?	?	2.7µM*	9.5µM*
COc1ccc(NCc2ccc([N+](=O)[O-])s2)c(OC)c1	?	-14%	-2%	-2%	-5	nt	nt
Cc1nc(Nc2nc3ccccc3o2)nc2c1CCCC2	nt	nt	0%	nt	nt	nt	nt
Nc1ncccc1OCc1ccc(Cl)c(Cl)c1	?	13µM*	2%	-8%	-3	5.4µM*	17µM*
S=C(c1ccc(Br)cc1)N1CCN(Cc2ccccc2)CC1	18%	?	6%	i	6	8.5µM*	27µM*
Cc1cc2c(s1)c1cnn(Cc3ccccc3F)c(=O)c1n2Cc1ccccc1F	nt	nt	1%	nt	nt	nt	nt
COc1cc(Br)c(Br)cc1N	?	?	-5%	i	0	21µM*	?
O=[N+]([O-])c1ccc(Nc2ccccc2)c2nonc12	9%	-5%	48%	-7%	-8	nt	nt
O=C(NCC(F)(F)F)c1ccc(S(=O)(=O)Nc2ccccc2N2CCCC2)cc1	1%	?	45%	i	-13	-31%	?
Cc1ccc(-c2ccccc2C#N)cc1	nt	nt	nt	nt	-2	nt	nt
O=C(CNC(=O)c1cccc2ccccc12)OC(C(=O)Nc1cc(C(F)(F)F)ccc1Cl)c1ccccc1 (centres undefined)	nt	nt	5%	nt	nt	nt	nt
SMILES	BCR signal inh	Tb PFK inh-1	Pin1 inh	PGK inhibitor	PI4K2A block	TbPFK ATP	Tb PFK inh-2
O=C(Nc1ccc(N2CCOCC2)c2nonc12)C1CCCC1	13%	-1%	2%	-8%	?	nt	nt
CC(NC(=O)c1ccc(Cl)c(Cl)c1)c1ccc(-c2ccccc2)cc1 (centres undefined)	12%	-1%	3%	1%	2	nt	nt
O=C(c1ccc(Br)cc1)N1CCN(Cc2ccccc2)CC1	0%	0%	-1%	-6%	2	nt	nt
O=[S+]([O-])(c1ccc2c(c1)OCCO2)N1CCN([S+](=O)([O-])c2ccccc2Br)CC1	nt	nt	-15%	nt	nt	nt	nt
COc1cccc(N2C(=O)c3ccccc3C2=O)c1	nt	nt	8%	nt	nt	nt	nt
C/C(=N/NC(=O)c1ccncc1)C(=O)O	nt	nt	nt	nt	-1	nt	nt
N#Cc1cccc(NCC(=O)Nc2ccc3c(c2)OCCO3)c1	-1%	21µM*	14%	-4%	3	27µM*	30µM*
O=C(COC(=O)Cc1ccc(Cl)c(Cl)c1)NCc1ccco1	2%	?	-3%	-1%	0	13µM*	?
Cc1cc(-c2nc3c4c5c(sc4[nH]c(=O)n3n2)CCC5)c(C)o1	4%	?	?	-23%	-6	16%	-9%
Oc1ccc(/C=N/NC(=S)Nc2cccnc2)c(O)c1O	9%	?	?	-10%	-3	3µM*	7.6µM*
COc1ccc(C(=O)COC(=O)c2ccccc2O)c(OC)c1	?	6.7µM*	?	0%	-12	16%	-15%
Nc1n[nH]c(=S)n1/N=C1/C(=O)Nc2ccccc21	?	?	?	-1%	-4	3µM*	9.5µM*
CC(C)C(=O)Nc1cccc(C2CN3CCSC3=N2)c1 (centres undefined)	nt	nt	nt	nt	-2	nt	nt
O=C(CSc1ccc(Cl)cc1)NC(=O)NCc1ccco1	-3%	-15%	13%	-5%	4	nt	nt
CC1CC(=O)NN=C1c1ccc(NCC(C)(C)NCC(O)COc2cc(Cl)ccc2C#N)cc1 (centres undefined)	nt	nt	nt	nt	0	nt	nt
Cc1ccc(C(c2c(C)[nH][nH]c2=O)c2c(C)[nH][nH]c2=O)cc1	?	?	-1%	1%	-7	nt	nt
C=C(C)C(=O)Nc1cccc(C2=NOC3(C2)C[C@@H](C(N)=O)N(C(=O)c2ccc(OC)cc2)C3)c1 (some centres undefined)	-7%	1.9µM*	32µM*	2µM*	?	0.17µM*	0.24µM*
COc1cc(F)c(S(=O)(=O)N2CCN(S(=O)(=O)c3cccc(NC(C)=O)c3)CC2)c(F)c1	nt	nt	5%	nt	nt	nt	nt

From PubChem
